Experimental data published in PubChem BioAssay.
Calls of active or inactive are those of the source.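 The calls were made as follows: active = inhibition over a set limit, the all-compound mean plus 3 SD, in both replicate runs; inconclusive = over that limit in just one replicate run; inactive = at or under that limit in both runs.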

assay: inhibitors of the yeast RAM network, pilot screen, dse1pr::URA3 reporter, 5-FOA selection (AID 869);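 also: 0% = DMSO wells with no growth and 100% = 10 µM 1-NA-PP1 with full growth; RAM network block rescues cells from 5-FOA so hits raise OD615 growth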; conditions: S. cerevisiae dse1pr::URA3 5-FOA growth, OD615, 2 d; at 10 µM; stronger effect = higher value; strain carries analog-sensitive mutant Cbk1 kinase

inhibition, inactive:
O=C(c1cc(C2CC2)on1)N1CCN(C(c2ccccc2)c2ccccc2)CC1 0.66%
O=C(C1COc2ccccc2O1)N1CCCC1 (stereo not given) 2.62%
CCn1cc(C(=O)NCC2CCCO2)c(=O)c2cc(S(=O)(=O)N(C)C3CCCCC3)ccc21 (stereo not given) 4.23%
CCCNC(=O)CS(=O)(=O)Cc1nc(-c2cccc(OC)c2)oc1C 0.365%
CCOC(=O)C1CCN(Cc2ccc(F)c(Br)c2)CC1 2.35%
COc1ccc(CCNC(=O)C2(C)CCC(=O)N2Cc2ccc3c(c2)OCO3)cc1OC (stereo not given) 0.985%
CCn1cc(C(=O)NCCCOC)c(=O)c2cc(S(=O)(=O)N(C)C)ccc21 0.395%
Cc1cc(C)nc(/N=C2\NC(=O)CC(C(=O)O)N2c2ccc(Cl)cc2)n1 (stereo not given) 1.93%
O=C(O)c1ccccc1S(=O)(=O)NCC(O)COc1ccc(Br)cc1 (stereo not given) 1.09%
COc1ccc(S(=O)(=O)N(CC(=O)N2CCN(c3ccccc3OC)CC2)c2ccccc2)cc1 0.87%
CCOc1ccccc1NC(=O)CC1Nc2cc(C)c(C)cc2NC1=O (stereo not given) 0.04%
CCOC(=O)C(CC)n1nc(C)n2c(cc3sccc32)c1=O (stereo not given) -1.04%
CCOC(=O)C(CC)(CCC(=O)O)c1csc(N)n1 (stereo not given) 0.94%
CCOc1ccc(NC(=O)CN2C(=O)C3CCCN3C2=O)cc1 (stereo not given) -0.315%
CCOC(=O)N1CCN(C(=O)COc2ccc(S(=O)(=O)NC(C)C)cc2)CC1 1.71%
